Test results taken from the supplement of paper PMC6555819.

Legend:
Assay in all cases: PBM binding z-score (relative to random genomic background probes); higher = stronger binding; sequences stand for … in GC…GCGATTGACAGCGTAGAATGAAGG
[1] = system: RARb homodimer (NR concentration 270 nM)
Method in brief: (§1)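 Ligand-free nuclear receptor dimers were bound for 1 h to custom Agilent 4×180K protein-binding microarrays. Detection used antibodies against each partner (one per run). Binding z-scores rest on regression-normalized fluorescence, with random background probes as the reference.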

[2] = system: RARg:RXRa (NR concentration 270 nM, RXRa partner concentration 90 nM)
Method in brief: as §1

[3] = system: RARg homodimer (NR concentration 270 nM)
Method in brief: as §1

[4] = system: RXRa DBDmut IVT, anti-RXR (DBD mutation: RXRa K156A/R161A, NR concentration 90 nM)
Method in brief: as §1

[5] = system: RXRa homodimer (NR concentration 180 nM)
Method in brief: as §1

[6] = system: THRa:RXRa (NR concentration 90 nM, RXRa partner concentration 90 nM)
Method in brief: as §1

[7] = system: THRa homodimer (NR concentration 90 nM)
Method in brief: as §1

[8] = system: VDR homodimer (NR concentration 270 nM)
Method in brief: as §1

Sequence | PBM binding z-score [1] | PBM binding z-score [2] | PBM binding z-score [3] | PBM binding z-score [4] | PBM binding z-score [5] | PBM binding z-score [6] | PBM binding z-score [7] | PBM binding z-score [8]
CGTACAAGGTCAAGGTCAGTGAAAGAGACTCGAA | 5.35 | 6.85 | 7.48 | 3.82 | 6.83 | 4.45 | 3.84 | 3.49
GCTGCTAGGTCAGGTTGGTGAGCTAACGGGTACG | 2.33 | 2.37 | 3.34 | 0.361 | 1.05 | 1.76 | 0.218 | 0.0347
CCTACTGGGCCAAAGGTCATCGATTCCAATGCTC | 4.9 | 6.09 | 5.38 | 0.987 | 7.08 | 3.65 | 0.966 | 2.04
AGAACGAGGGCAATGTGTTGATAGCACGGGTGGC | 1.23 | 1.16 | 1.44 | 1.74 | 0.945 | 0.861 | -0.000904 | 0.944
CCTCGGAGGACAGGAGGTCAGAGCTGTCCGCTTT | 3.17 | 3.42 | 3.29 | 0.04 | 2.07 | 2.67 | 0.822 | 0.982
TCATATAGGTAAATGCTAGGGGAAAGTCCGATCT | 0.135 | 0.401 | 0.27 | 1.85 | 0.821 | 0.401 | 0.433 | 0.491
GTACCAAGGTGAATAGGTCGTTGACGAGTAGGCG | 1.93 | 2.91 | 1.53 | -0.0525 | 2.19 | 1.92 | 0.438 | 0.14
CCAGTCAGGTGAGAAGGTAACTCAGCCTCGATTA | 0.469 | 0.276 | 0.321 | -0.0426 | 0.153 | 1.11 | 0.512 | -0.271
TCTCGGAGGACGCGAAAGGTCAGAGCTCGACATC | 4.26 | 4.31 | 4.12 | 0.446 | 4.2 | 3.01 | 0.235 | 0.581
GGAACGAGGGCATTCGAGTTGATATCATGGCGAT | 0.726 | 1.25 | 1.52 | 2.79 | 0.858 | 3.38 | -0.359 | 2.91
GCTGCTAGGTCACGTTGGTCAGCTAACGGGTACG | 3.68 | 4.37 | 5.6 | 1.5 | 3.09 | 3.38 | 1.79 | 0.836
CCTAGTTGATCAGGAGGTCACACACCGGATATGA | 3.89 | 4.82 | 3.78 | 1.4 | 4.41 | 3.6 | 2.51 | 3.06
AATACAGGGTCACTAGTCCAGAGTAGGTACGAAT | 3.23 | 4.5 | 4.83 | 2.7 | 4.87 | 3.31 | 1.32 | 2.27
CCTTCCGGGTCACGAGGTTATAGCACGACGAGCG | 4.02 | 6.06 | 5.4 | 1.68 | 7.05 | 4.22 | 2.95 | 2.57
CGTCCAAGGTCAAAGGTCAGTGAAGAGATGACGG | 5.42 | 8.7 | 7.94 | 3.87 | 10 | 4.99 | 2.62 | 4.06
CGAACTAGGTCATTGACAGGTCAGTGAATAGTAA | 4.18 | 6.77 | 5.57 | 2.35 | 4.6 | 3.32 | 0.924 | 2.04
AGAACGAGGCCAATGAGTTGATAGCACGGGTGGC | 0.127 | 0.169 | 0.718 | 1.01 | 0.286 | 0.223 | 0.00356 | 1.71
CAGCCTAGGTCAGGGCCAGTGTAGGAGGAACGTT | 2.75 | 2.76 | 3.69 | -0.674 | 1.58 | 2.17 | 0.608 | -0.169
CGAACTAGTTCATTGACAGGACAGTGAATAGTAA | 0.576 | 1.79 | 1.11 | 3 | 0.234 | 0.837 | -0.237 | 2.01

Sequence | PBM binding z-score [1] | PBM binding z-score [2] | PBM binding z-score [3] | PBM binding z-score [4] | PBM binding z-score [5] | PBM binding z-score [6] | PBM binding z-score [7] | PBM binding z-score [8]
TAGCCTAGGTCATGAGCCAGTATACCACGCGAAC | 2.5 | 4.1 | 3.99 | 0.516 | 3.37 | 2.97 | 1.01 | 0.409
TAGCCTAGGTCATGGGCCATTATACCACGCGAAC | 3.25 | 4.27 | 4.52 | 0.45 | 3.75 | 3.17 | 1.37 | 0.862
GCATATAGGTAATAAAAGGTGAAAGTCCGATTGT | 1.63 | 0.972 | 0.621 | 0.496 | 1.53 | 2.61 | -0.141 | 0.166
CGTACTGGGCCAAGGTCATTGATCAGTCAAAGCA | 3.36 | 3.89 | 3.26 | 1.57 | 3.05 | 3.42 | 2.56 | 3.55
CCTTACGGGTCACGATGTTATAGCACGACGAGCG | 3.21 | 5.22 | 5.07 | 0.775 | 5.71 | 2.88 | 0.472 | 0.567
TCTAGTTGGTCAAAGATCACACACTCGAAATGCG | 0.919 | 1.57 | 0.992 | 1.48 | 1.61 | 0.536 | 0.263 | 0.452
ATATGTAGGTTAGTTGGGGTCATTCAGACTAGGC | 3.96 | 4.34 | 2.99 | 2.64 | 6.03 | 5.13 | 3.99 | 5.97
ATCTCTAGGTAAAAGATCAGTGAATCCCGAGGAT | -0.353 | 0.381 | 0.48 | -0.342 | 0.281 | 0.298 | 0.125 | -0.0729
CCAACTGGGGCAAAGGTTACCATACTCAGTACGA | 2.56 | 3.77 | 2.06 | 0.365 | 4.41 | 1.84 | 0.0572 | 0.0335
AGAATGAGGTTACCAAAGATCATGGAAACGCTTG | 0.797 | 2.26 | 1.87 | 1.21 | 2.81 | 3.03 | 0.729 | 0.455
CTACCAAGGTGAACTAGGTCGTTGATTACTATTC | 1.98 | 1.45 | 1.42 | 0.925 | 1.49 | 2.82 | 1.68 | 0.82
AGAAAGAGGGCACGCTGAGTTGATAGCAGAGTAG | 1.64 | 2.5 | 3.08 | 1.36 | 1.83 | 1.5 | -0.338 | 1.23
AGAACGAGGGCAATGATTTGATAGCACGGGTGGC | 0.954 | 0.982 | 1.4 | 1.64 | 0.834 | 0.95 | 0.00137 | 0.721
CCTGCTAGGTCATGCTCAGCTAATCTACAGTATG | 2.76 | 3.89 | 4.39 | 2.05 | 2.4 | 2.57 | 0.87 | 0.178
GCTCGGAGGACAAGGTTAGAGCTTTGTCCGTAGA | 0.733 | 0.376 | 1.01 | -0.384 | 0.102 | 1.28 | -0.0516 | -0.796
GATGCAGGGTCAGCTAGAGGCCAGAGTATGGAAA | 3.34 | 6.65 | 5.08 | 1.24 | 4.39 | 2.95 | 0.228 | 0.522
ATCTCTAGGTAAAGATAGGTCAGTGAATGCAAAT | 2.4 | 1.84 | 1.85 | 0.189 | 1.2 | 2.02 | 0.451 | 0.412
ACTCGGAGGACAAAGGTCGGAGCTACGCCAGTGA | 2.12 | 3.28 | 1.75 | 0.784 | 2.2 | 1.98 | 0.0146 | 0.22
CCAGACAGGTGAGAAGGTACCTCAGCCTCGATTA | 0.101 | 0.161 | 0.0168 | 0.0456 | 0.155 | 0.0348 | 0.0556 | -0.352

Sequence | PBM binding z-score [1] | PBM binding z-score [2] | PBM binding z-score [3] | PBM binding z-score [4] | PBM binding z-score [5] | PBM binding z-score [6] | PBM binding z-score [7] | PBM binding z-score [8]
CTACCAAGGTGATCAAGGTCGTTGATTACTATTC | 1.47 | 0.906 | 0.808 | 1.42 | 1.11 | 2.71 | 1.55 | 2.33
ATCGAAAGGTCGATGAGGTGAGTATACACCGTTT | 2.52 | 3.5 | 3.32 | 0.841 | 3.56 | 3.75 | 0.943 | 1.17
CCTAGTTGGTCAGGAGGTAACACACCGGATATGA | 1.01 | 0.732 | 0.881 | -0.282 | 0.455 | 0.766 | 0.712 | 0.75
ATCTCTAGGTAAAACTTCAGTGAATCCCGAGGAT | -0.785 | 0.396 | 0.43 | -0.375 | 0.101 | 0.283 | -0.319 | -0.455
TCTGCTAGGTCAGTTGGTTAGCTAACGAGCTGCC | 2.11 | 2.15 | 2.76 | 0.517 | 0.728 | 1.15 | -0.142 | -0.573
ATATGTAGGTTACATCCGGGCCATTCAGGCTATG | 0.788 | 1.35 | 0.995 | 0.497 | 0.936 | 2.04 | 0.851 | 0.406
ATATATAGGTTACATCCGGGTCATTCAGGCTATG | 3.34 | 4.2 | 2.64 | 1.57 | 3.51 | 4.03 | 2.74 | 3.65
AACGAAAGGTCGTGAGGTGAGTATACAGAAAGGC | 3.14 | 4.62 | 3.99 | 1.68 | 5.2 | 3.55 | 1.33 | 0.812
ATATGTAGGTTAGCTGGGGTCATTTAGACTAGGC | 3.75 | 3.88 | 2.65 | 2.15 | 5.02 | 5.36 | 3 | 4.51
CGAACGAGGGCATGAGTTGATTGCAAATGCCGAT | 0.769 | 1.29 | 1.48 | 2.73 | 0.985 | 1.22 | -0.209 | 1.94
CCTACTGGGCCATCCGGTCATTGATATCAACGTT | 1.9 | 0.787 | 1.34 | -0.598 | 0.106 | 0.75 | 0.677 | 0.0499
TCGCCTAGGTCATTGGGCCAGTATAGTACGCATC | 2.87 | 3.95 | 3.88 | 2.13 | 2.69 | 2.68 | 0.959 | 1.57
CGTCAAAGTCCAACTAAGGTAACGTAAAGCACGC | 1.43 | 0.748 | 1.4 | 1.14 | 0.261 | 3.44 | 1.91 | 0.579
GCTTGTAGATCACGGTTAAGAAAGACTAAGCTAA | -0.369 | -0.304 | -0.36 | 0.053 | -0.526 | -0.523 | -1.01 | -0.582
CCTACTGGGCCAAGGTGATTGATCAGTCAAAGCA | -0.085 | -0.199 | -0.0733 | -1.43 | -0.57 | 0.355 | -0.015 | -0.782
ATCCAAAGGTCGTGAGGTGAGTATACAGAAAGGC | 3.47 | 5.02 | 4.46 | 1.72 | 5.91 | 3.66 | 1.97 | 1.63
CTACCAAGGTGAACAAGGTGGTTGATTACTATTC | 0.848 | 0.716 | 0.76 | 0.305 | 0.617 | 1.7 | 0.798 | -0.122
CTAACTAGGTCATCCAGGACAGTGAATACATTGA | 2.94 | 4.11 | 4.62 | 2.34 | 3.07 | 3.84 | 2.16 | 2.32
